PubChem BioAssay (NCATS)
Records with an inconclusive call do not appear. The source made the active and inactive calls. Calls come from the whole dose curve; as a rule, active = well fitted cell-killing curve with a large enough effect; inconclusive = small, poorly fitted or top-dose-only effect; inactive = no such curve, though single readings can be large or run the other way.

Assay: qHTS of pediatric cancer cell lines to identify multiple opportunities for drug repurposing: Primary screen for LAN-5 cells (AID 1347100)
Conditions: LAN-5 neuroblastoma viability, CellTiter-Glo luminescence, 48 h; series mostly up to 46 µM
In short: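 Viability after 48 h compound treatment at 37C, 500-1,000 cells/well, read as ATP luminescence with CellTiter-Glo. Primary screens used 11-point (MIPE, 0.78 nM-46 µM) or 8-point (NPC, 0.59 nM-46 µM) final concentrations; follow-up screens used 11-point dilutions.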
Potency is the fitted concentration of half-maximal effect.

Question: With `O=C(c1ccc(C=Cc2n[nH]c3ccccc23)cc1)N1CCNCC1` as the compound, how does the Potency read?
Answer: 833 nM (active)

Question: Which Potency does the source give for `CC1(C)CC(=O)c2c(C(F)(F)F)nn(-c3ccc(C(N)=O)c(NC4CCC(O)CC4)c3)c2C1` (centres undefined) here?
Answer: 148 nM (active)

Question: For `COc1ccc2ccc(=O)oc2c1CC=C(C)C`, which Potency is on record?
Answer: 29600 nM (active)

Question: Which Potency does the source give for `COc1cc2c(cc1OC)[C@@H]1Cc3ccc(OC)c(OC)c3CN1CC2` here?
Answer: 10500 nM (active)

Question: With `CCCCCCOC(=O)N=C(N)c1ccc(NCc2nc3cc(C(=O)N(CCC(=O)OCC)c4ccccn4)ccc3n2C)cc1` as the compound, how does the Potency read?
Answer: 23500 nM (active)

Question: For `c1cc(OCCN2CCCCC2)cc(-c2n[nH]c3ccc(-c4ncn[nH]4)cc23)c1`, which Potency is on record?
Answer: 14800 nM (active)

Question: With `COc1ccc(-c2cc3nccn3c(Nc3ncccc3C(N)=O)n2)cc1OC` as the compound, how does the Potency read?
Answer: 1480 nM (active)

Question: For `CC(C)n1c(C=C[C@H](O)C[C@H](O)CC(=O)O)c(-c2ccc(F)cc2)c2ccccc21`, which Potency is on record?
Answer: inactive

Question: Which Potency does the source give for `OCCn1cc(-c2ccc3c(c2)CCC3=NO)c(-c2ccncc2)n1` here?
Answer: inactive

Question: Which Potency does the source give for `COc1c(C)cnc(Cn2cnc3c(Cl)nc(N)nc32)c1C` here?
Answer: 166 nM (active)

Question: With `CN(C)c1ccc(-c2nc3ncc(Cl)c(N4CCN(CC(=O)Nc5nccs5)CC4)c3[nH]2)cc1` as the compound, how does the Potency read?
Answer: 833 nM (active)

Question: For `O=C(Nc1ccccc1)Nc1ccc(-c2ccc(C(=O)[C@H]3CCC[C@H]3C(=O)O)cc2)cc1`, which Potency is on record?
Answer: inactive

Question: Which Potency does the source give for `COc1ccc2c(c1)CC[C@H]1[C@@H]2CC[C@]2(C)[C@@H](NCCCCCCN3C(=O)C=CC3=O)CC[C@H]12` here?
Answer: inactive

Question: With `COC(=O)N1CCN(Cc2cccc(NC(=O)Nc3ccc(C)nc3)c2F)CC1` as the compound, how does the Potency read?
Answer: inactive
